58 molecules from PubChem BioAssay AID1851 (National Center for Advancing Translational Sciences (NCATS), 2009) can be followed below.

In all, about 16,000 compounds went through this assay and about 5,800 (36%) were called active. Not shown: some 23% with an inconclusive outcome. The list shows a part of the results. Unmarked numbers belong to inactive results. Calls come from the whole dose curve; as a rule, active = well fitted curve in the direction sought with a large enough effect; inconclusive = small, poorly fitted or top-dose-only effect, or effect the other way; inactive = no such curve, though single readings can be large or run the other way.
% is set by controls: 0 for no effect and ±100 for the full control effect.

In this assay the target is Cytochrome P450 2C19 (Homo sapiens) (UniProt P33261). The experiment in a line: Cytochrome panel assay with activity outcomes. As to conditions: recombinant CYP, pro-luciferin dealkylation, luminescence, p450-cyp2c19; series mostly up to 57.1 µM; activity, negative = inhibition: at the top concentration.
Cytochrome P450 2C19 (Homo sapiens), sequence (P33261 whole entry, looked up): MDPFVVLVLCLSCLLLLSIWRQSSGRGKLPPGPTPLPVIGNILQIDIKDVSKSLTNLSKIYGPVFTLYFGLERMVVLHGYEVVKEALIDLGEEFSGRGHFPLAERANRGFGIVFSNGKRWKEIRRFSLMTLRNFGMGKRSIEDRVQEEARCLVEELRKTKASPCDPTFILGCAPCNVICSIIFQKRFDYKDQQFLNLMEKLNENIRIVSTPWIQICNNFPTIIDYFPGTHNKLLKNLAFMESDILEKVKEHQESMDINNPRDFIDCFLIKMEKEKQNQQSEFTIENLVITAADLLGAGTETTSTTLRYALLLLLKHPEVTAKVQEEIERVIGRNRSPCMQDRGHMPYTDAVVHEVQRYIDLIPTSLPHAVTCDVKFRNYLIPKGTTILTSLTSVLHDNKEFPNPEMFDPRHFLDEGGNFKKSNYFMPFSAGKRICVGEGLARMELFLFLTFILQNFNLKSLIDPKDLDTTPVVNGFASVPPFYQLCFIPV
As to `COc1ccccc1CN1CCC2(CC1)CCN(S(C)(=O)=O)CC2`, the “activity, negative = inhibition” value is -15.7%. For `NC(=O)c1nn(-c2ccccc2)c(=O)cc1O`, the “activity, negative = inhibition” value is -3.79%. Turning to `CCNc1ncc2nc(-c3cn(C)c4ccccc34)c(=O)n(Cc3cccc(OC)c3)c2n1`, the “activity, negative = inhibition” value was -30.7%. Turning to `Cn1sc(NC(=O)c2ccccc2Cl)nc1=O`, the AC50 is 14.1 µM (active). Turning to `CCC(Sc1nc2cc3c(cc2c(=O)n1Cc1ccco1)OCO3)C(=O)Nc1cccc(OC)c1` (stereo not drawn), the AC50 was 7.08 µM (active). `Cc1cccc(NC(=S)NC(=O)c2cc(-c3ccccc3)nc3ccccc23)c1`: the AC50 was 1.58 µM (active). Consider `CNCCNS(=O)(=O)c1cccc2cnccc12`, for which the “activity, negative = inhibition” value is -28.3%.

As to `c1ccc2c[n+](Cc3ccnc4ccccc34)ccc2c1`, the activity, negative = inhibition was 10.8% [at 11.4 µM].

With `COC(=O)[C@](C)(N)Cc1ccc(O)cc1`, the “activity, negative = inhibition” value was -6.96%. Same read-out and setting: next, `NNC(=O)c1nn(-c2ccc(Cl)cc2)ccc1=O`: 86.7%; `COc1cc([C@H](O)C(=O)O)ccc1O`: -11.8%. In general, AC50 refers to the midpoint of the concentration-response curve, whichever way the signal moves. Regarding `O=C1C[C@H]2C(=O)[C@@H]1[C@@H](C(=O)O)[C@H]2C(=O)O`, the “activity, negative = inhibition” value is -11.8% [at 11.4 µM]. For `NS(=O)(=O)c1ccc(N=Nc2ncccc2O)cc1`, the “activity, negative = inhibition” value is -17% [at 11.4 µM]. In the case of `COc1ccc(NC(=S)Nc2ccccc2)cc1`, the AC50 is 2 µM (active). As to `Nc1nc(N)[n+]([O-])c(N)c1NCO`, the “activity, negative = inhibition” value is 33.1% [at 11.4 µM].

As for `CN(C)c1ccc(-c2nc3n(n2)C(c2cccnc2)C2=C(CC(C)(C)CC2=O)N3)cc1` (stereo not drawn), the AC50 was 14.1 µM (active). On to `CN(C)c1ccc(-c2nc(NC3CCNCC3)c3ccccc3n2)cc1`, for which the “activity, negative = inhibition” value was -7.38%. Take `CN1CCN(c2nc(-c3ccoc3)nc3ccccc23)CC1`: the “activity, negative = inhibition” value was -25.4%. For the molecule `C[C@@H]1CC[C@@H]2C(=O)N3[C@@H](CC[C@@H](C)[C@@H]3c3ccc(-c4ccco4)cc3)C(=O)N2[C@H]1c1ccc(-c2ccco2)cc1`, the activity, negative = inhibition was 0.199% [at 11.4 µM]. `COc1ccc(C(=O)/C=C2/c3ccccc3CC(C)(C)N2C)cc1`: the AC50 is 15.8 µM (active). With `Cc1oc(-c2ccccc2F)nc1CS(=O)(=O)CC(=O)NCCCN(C)C1CCCCC1`, the “activity, negative = inhibition” value is -9.67%. Still for that read-out and setting: next, `CC(=O)N1CCC2(CC1)CN(c1ccncc1)C2`: 30.5%. Consider `Cc1cccc(-c2nc(CN3CCCC(C(=O)NC4CCCCC4)C3)c(C)o2)c1` (stereo not drawn), for which the half-maximal activity concentration (AC50) was 22.4 µM (active). `COC(=O)C/C=C\[C@@H](C)[C@@H](/C=N\OC[C@@H]1O[C@H](c2ccccc2)C=C[C@@H]1Oc1ccc(OC)cc1)OC`: the AC50 is 1.58 µM (active). Regarding `CCOC(=O)N/N=C1/C[C@@H](O)[C@@H](O)[C@@H]2[C@@H]3C(=O)N(C4CCCCC4)C(=O)[C@H]3CC[C@@H]12`, the activity, negative = inhibition was -22.2% [at 11.4 µM]. Turning to `CC1CCN(c2ccc(S(=O)(=O)Nc3cc(C(=O)O)cc(C(=O)O)c3)cc2[N+](=O)[O-])CC1`, the AC50 was 3.16 µM (active). As for `CCN1CCN(CCCNC(=O)C(NC(=O)C2CCC(C)CC2)C(C)C)CC1` (stereo not drawn), the “activity, negative = inhibition” value is 9.56%. In the case of `CC(C)CN=C(N)N=C(N)N`, the “activity, negative = inhibition” value was -8.28% [at 11.4 µM]. For the molecule `Nc1ccc(S(=O)(=O)Nc2ccccn2)cc1`, the activity, negative = inhibition is 35.2% [at 25.6 µM].

For the molecule `O=c1[nH]c2cc(Br)cnc2nc1/C=C(\O)c1ccc(F)cc1`, the “activity, negative = inhibition” value was -27.4%. On to `Cc1cc(C)cc(N(C(=O)Cc2cccs2)C(C(=O)NC2CCCCC2)c2ccccn2)c1` (stereo not drawn), for which the AC50 was 15.8 µM (active). Still for that read-out and setting: the result for `O=C(CN(Cc1ccco1)C(=O)c1ccccc1)Nc1ccc(Cl)c(Cl)c1` reads 3.16 µM (active). In the case of `O=C(NC1CCCCC1)C(c1cccs1)N(C(=O)C(F)(F)F)c1ccccc1` (stereo not drawn), the concentration at half-maximal activity (AC50) is 1.58 µM (active). In the case of `CCC/C=C(\CCC)C(NS(=O)(=O)c1ccccc1)c1ccc(C(F)(F)F)cc1` (stereo not drawn), the half-maximal activity concentration (AC50) was 7.94 µM (active). The same measure, in the same setting: the result for `CN(C)S(=O)(=O)Oc1cccc(C(=O)Nc2ccc(Cl)c(Cl)c2)c1` reads 3.98 µM (active).

Turning to `CC1=C(C(=O)N2CCCCCC2)C2(CCC(C)CC2)OC1=O` (stereo not drawn), the AC50 is 10 µM (active). On the same count and under the same terms, the result for `C[C@@H]1CC[C@H]2C(=O)O[C@H](CN=[N+]=[N-])CN2[C@@H]1c1ccc(Br)cc1` reads 0.398 µM (active). `Cc1cnc(CNc2nc(-c3ccc(C(=O)N(C)C)cc3)nc3ccccc23)cn1`: the “activity, negative = inhibition” value is -40.4%. As to `O=C(c1cc(C(F)(F)F)cc(C(F)(F)F)c1)N1CCC2(CC1)CN(Cc1ccccc1)C2`, the “activity, negative = inhibition” value is 23.7%. For `CCn1c(SCC(=O)Nc2ccccc2C(=O)OC)nnc1-c1ccc(N)cc1`, the AC50 is 0.178 µM (active). `Cc1ccc(-n2nnnc2-c2cnc3ccc(Cl)cc3c2-c2ccccc2)cc1`: the half-maximal activity concentration (AC50) is 7.94 µM (active). Take `CN(C)C(=O)c1ccc(-c2nc(NCc3cccs3)c3ccccc3n2)cc1`: the half-maximal activity concentration (AC50) is 10 µM (active). On the same count and under the same terms, next, `CC(C(=O)Nc1ccccc1Sc1ccccc1)N(c1ccccc1)S(C)(=O)=O` (stereo not drawn): 4.47 µM (active).

Regarding `OCCCN=C1CCCCC1`, the “activity, negative = inhibition” value was 31.2% [at 11.4 µM].

As for `COc1cccc(C(=O)/C=C/c2ccc(SC)cc2)c1`, the half-maximal activity concentration (AC50) was 0.631 µM (active). For `CC(C)(C)c1cc(C(=O)O)c(CN2CCCCC2)o1`, the “activity, negative = inhibition” value is -27.2%.

Regarding `O=C(O)C[C@@H](C(=O)O)C1c2ccccc2-c2ccccc21`, the activity, negative = inhibition is 26.9% [at 11.4 µM]. Still for that read-out and setting: the result for `CNc1ncncc1-c1ccccc1OC` reads -6.59%. For the molecule `CCC(C)c1ccc(Nc2ncccc2C#N)cc1` (stereo not drawn), the AC50 is 4.47 µM (active).

Take `CSc1nnc(-c2sccc2OCc2ccccc2)n1C`: the half-maximal activity concentration (AC50) was 17.8 µM (active). `Cc1ccc(C)c(Nc2nc3nonc3nc2N2CCOCC2)c1`: the AC50 was 25.1 µM (active). The same measure, in the same setting: next, `CC1(C)O[C@@H]2C[C@H]3[C@H]4C[C@H](F)C5=CC(=O)CC[C@]5(C)[C@@H]4[C@H](O)C[C@]3(C)[C@]2(C(=O)CO)O1`: “inactive”. For the molecule `CCCC(=O)NC(Nc1ccccc1F)C(Cl)(Cl)Cl` (stereo not drawn), the half-maximal activity concentration (AC50) was 2.82 µM (active).

`CN(C)N1C(N)=C(C#N)C(c2cccnc2)C2=C1CC(C)(C)CC2=O` (stereo not drawn): the “activity, negative = inhibition” value is -55.4%. In the case of `COC(=O)C1CSC(C(=O)OC)N1C(=O)Nc1ccccc1` (stereo not drawn), the AC50 is 10 µM (active). In the case of `C[C@@H]1CC[C@H]2C(=O)N3[C@@H](CC[C@@H](C)[C@@H]3c3ccc(Br)cc3)C(=O)N2[C@@H]1c1ccc(Br)cc1`, the “activity, negative = inhibition” value is -27.6% [at 11.4 µM]. With `COC(=O)N[C@H](c1ccccc1)[C@@]1(C)C[C@@H]1[C@@H](C)C(=O)Nc1ccc2ccccc2c1`, the half-maximal activity concentration (AC50) was 3.16 µM (active). Same read-out and setting: the result for `COc1cccc(-c2ccc3ncnc(N4CCNCC4)c3c2)c1` reads 3.16 µM (active).
